Assay [1] is described as follows: compounds binding Alexa647 anti-His antibody – biochemical, small-molecule microarray, 635 nm fluorescence, artefact control for SMM control protein annotation, primary screen (AID 1128).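 Further: score merges feature fluorescence with signal-to-noise for each printed compound spot.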 The following applies: higher = more signal.
The test system of assay [2] is Human papillomavirus type 1a E7 protein (residues 1-88). Put plainly: HPV1a E7 small-molecule binders, primary screen, biochemical, small-molecule microarray, residues 1-88, 635 nm (AID 1129). The following applies: small-molecule microarray binding, fluorescence 635 nm; higher = more signal.
For assay [3], the target named is Focal adhesion kinase 1 (Homo sapiens) (UniProt Q05397). The experiment in a line: PTK2 protein binding on printed compound slides – biochemical, small-molecule microarray, 635/667 nm fluorescence, BSA, DTT, primary screen (AID 1130).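 Further: composite of spot emission at 667 nm and signal to noise over triplicate slides.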 The following applies: 635 nm fluorescence, higher = more signal.
Chain of Focal adhesion kinase 1 (Homo sapiens) (Q05397 whole entry, looked up): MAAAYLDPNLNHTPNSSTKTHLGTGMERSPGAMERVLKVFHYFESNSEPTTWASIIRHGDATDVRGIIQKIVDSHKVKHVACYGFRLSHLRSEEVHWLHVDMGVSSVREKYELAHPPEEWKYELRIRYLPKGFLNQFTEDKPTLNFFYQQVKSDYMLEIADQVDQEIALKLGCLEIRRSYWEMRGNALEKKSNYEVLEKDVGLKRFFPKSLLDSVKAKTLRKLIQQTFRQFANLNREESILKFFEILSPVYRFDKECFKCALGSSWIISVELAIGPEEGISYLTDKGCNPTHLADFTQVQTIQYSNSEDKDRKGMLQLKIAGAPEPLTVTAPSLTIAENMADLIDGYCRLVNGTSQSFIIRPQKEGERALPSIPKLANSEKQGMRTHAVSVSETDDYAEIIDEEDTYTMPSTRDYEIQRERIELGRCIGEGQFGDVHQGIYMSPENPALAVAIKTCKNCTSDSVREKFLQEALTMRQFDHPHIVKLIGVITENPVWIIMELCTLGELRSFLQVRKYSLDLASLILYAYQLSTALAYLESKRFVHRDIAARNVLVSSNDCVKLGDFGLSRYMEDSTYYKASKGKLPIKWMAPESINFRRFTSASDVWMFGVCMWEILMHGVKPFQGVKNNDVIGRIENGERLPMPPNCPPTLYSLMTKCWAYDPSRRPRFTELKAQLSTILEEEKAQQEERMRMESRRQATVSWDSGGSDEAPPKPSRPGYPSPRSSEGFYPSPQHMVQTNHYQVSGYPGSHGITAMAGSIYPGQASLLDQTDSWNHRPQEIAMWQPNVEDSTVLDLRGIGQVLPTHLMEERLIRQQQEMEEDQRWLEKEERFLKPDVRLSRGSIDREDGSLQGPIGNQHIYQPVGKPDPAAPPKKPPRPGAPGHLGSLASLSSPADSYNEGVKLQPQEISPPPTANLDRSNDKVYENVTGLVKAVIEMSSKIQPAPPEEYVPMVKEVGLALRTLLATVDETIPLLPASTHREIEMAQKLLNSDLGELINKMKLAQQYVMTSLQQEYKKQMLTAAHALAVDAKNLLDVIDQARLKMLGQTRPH
In assay [4] the test system is Fibrinogen (Alexa647-labelled). The experiment in a line: Alexa647-fibrinogen binding to printed small molecules – biochemical, small-molecule microarray, 635/667 nm fluorescence, artefact control for SMM control-protein annotation, profiling panel (AID 1131).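 Further: z-score merges 667 nm fluorescence with per-spot signal-to-noise over triplicate slides.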 The following applies: fibrinogen-A647 binding fluorescence, higher = more signal.
Assay [5] addresses Follistatin (Homo sapiens) (UniProt P19883). The experiment in a line: FST protein binding to printed compounds – biochemical, small-molecule microarray, 635/667 nm fluorescence, primary screen (AID 1132). The following applies: 635 nm fluorescence, higher = more signal.
The target in assay [6] is Fibroblast growth factor 2 (Homo sapiens) (UniProt P09038). Put plainly: basic fibroblast growth factor binding to printed compounds – biochemical, small-molecule microarray, 635/667 nm fluorescence, primary screen (AID 1133). The following applies: FGF2, fluorescence 635/667, higher = more signal.
Chain of Fibroblast growth factor 2 (Homo sapiens) (P09038 whole entry, looked up): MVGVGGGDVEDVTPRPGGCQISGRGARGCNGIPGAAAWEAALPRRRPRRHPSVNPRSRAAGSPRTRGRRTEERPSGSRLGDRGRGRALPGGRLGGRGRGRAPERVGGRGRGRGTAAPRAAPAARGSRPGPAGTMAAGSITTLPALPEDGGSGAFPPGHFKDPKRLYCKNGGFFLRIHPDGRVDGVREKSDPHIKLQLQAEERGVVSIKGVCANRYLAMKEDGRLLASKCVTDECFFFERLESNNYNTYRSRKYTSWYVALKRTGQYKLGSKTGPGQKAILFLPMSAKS
Assay [7] can be described thus: JC-1 mitochondrial potential readout, lung cancer cells – cell-based, A549, JC-1 fluorescence, basal, 24 h, 100 nL, profiling panel (AID 1138).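 Further: A549 lung adenocarcinoma cells under basal conditions with no added stimulus; test concentration not given here.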 The following applies: higher = more signal.
Assay [8] relates to Lefty1. The experiment in a line: Lefty1 protein binding to printed compounds – biochemical, small-molecule microarray, 635/667 nm fluorescence, primary screen (AID 1139). The following applies: fluorescence 635/667, higher = more signal.
In assay [9] the test system is wheat germ agglutinin (Triticum aestivum), Alexa647-labelled. The experiment in a line: Alexa647-WGA lectin binding to printed small molecules – biochemical, small-molecule microarray, 635/667 nm fluorescence, artefact control for SMM control-protein annotation, profiling panel (AID 1140).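 Further: score merges 667 nm feature emission with signal to noise over triplicate slides.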 The following applies: WGA-A647 binding, 635 nm fluorescence, higher = more signal.

For assay [10], the target named is Luciferin 4-monooxygenase (Photinus pyralis) (UniProt P08659). The experiment in a line: inhibition of purified Photinus pyralis luciferase – biochemical, luminescence, purified enzyme, 2006 set, primary screen (AID 1141).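 Further: cell-free assay with purified firefly luciferase at 100 ng per well in PBS; test concentration not given here.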 The following applies: purified firefly luciferase, SteadyGlo luminescence, 30 min; higher = more signal, called active from +8 up or from −8 down.
Chain of Luciferin 4-monooxygenase (Photinus pyralis) (P08659 whole entry, looked up): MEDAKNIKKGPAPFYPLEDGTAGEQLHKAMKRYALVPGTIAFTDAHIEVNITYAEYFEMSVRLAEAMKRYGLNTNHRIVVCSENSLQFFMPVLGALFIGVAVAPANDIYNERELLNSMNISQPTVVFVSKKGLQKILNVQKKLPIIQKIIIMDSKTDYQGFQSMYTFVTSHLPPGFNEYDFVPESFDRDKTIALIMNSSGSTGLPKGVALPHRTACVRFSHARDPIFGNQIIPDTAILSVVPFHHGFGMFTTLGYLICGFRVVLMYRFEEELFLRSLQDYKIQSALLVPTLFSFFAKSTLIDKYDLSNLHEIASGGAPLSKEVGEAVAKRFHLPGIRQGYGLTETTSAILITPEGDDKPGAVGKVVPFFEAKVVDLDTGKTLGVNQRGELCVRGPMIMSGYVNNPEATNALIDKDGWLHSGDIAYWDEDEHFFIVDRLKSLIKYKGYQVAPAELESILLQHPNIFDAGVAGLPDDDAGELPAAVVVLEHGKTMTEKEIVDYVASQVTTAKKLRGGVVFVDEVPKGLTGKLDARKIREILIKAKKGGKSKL

Calls of active or inactive are those of the source.

Chain of Follistatin (Homo sapiens) (P19883 whole entry, looked up): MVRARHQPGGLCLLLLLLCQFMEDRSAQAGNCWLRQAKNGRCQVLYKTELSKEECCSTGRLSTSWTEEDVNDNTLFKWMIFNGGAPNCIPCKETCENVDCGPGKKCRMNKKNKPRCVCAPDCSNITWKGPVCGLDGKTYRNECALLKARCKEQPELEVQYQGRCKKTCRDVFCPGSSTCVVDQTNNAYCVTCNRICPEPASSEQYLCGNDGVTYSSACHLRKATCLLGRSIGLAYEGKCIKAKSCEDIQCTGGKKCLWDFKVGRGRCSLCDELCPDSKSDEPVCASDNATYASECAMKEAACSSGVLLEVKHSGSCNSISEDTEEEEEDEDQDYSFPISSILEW

As for `CC(=O)OC[C@H]1O[C@H](CC=NOC[C@@H](O)[C@H]2O[C@@H]3OC(C)(C)O[C@@H]3[C@H]2O)C=C[C@@H]1OC(C)=O`, the composite z-score in assay [1] was determined as 0.638; in assay [2], 0.702; in assay [3], 0.15; in [4] it was 0.727; in [5], 0.209; in assay [6], 0.583. In addition, the composite z-score in [8] is 0.385; in [9], -0.0993. Moreover, the z-score is -0.325 in [7] and 0.94 (inactive) in assay [10].
In the case of `CC(C)C(=O)N[C@H]1CCCN1C(=O)C=Cc1ccccc1`, the composite z-score in assay [1] is 0.508; in assay [2] it was 0.899; in assay [3], 0.225; in [4], -0.198; in assay [5] it was 0.438; in [6] it was 0.54. For the same compound, the composite z-score in [8] was 1.13; in [9], -0.441. Further, the z-score is -0.509 in assay [7] and -0.0726 (inactive) in [10].
Regarding `CO[C@@H]1COC(=O)[C@H](CCSC)NC(=O)CC=C[C@@H](C)COC(=O)[C@@H]2CCCN2C(=O)CC=C[C@H]1C`, the composite z-score in assay [1] was 0.0289; in assay [2], 0.258; in [3] it was -0.702; in assay [4], -1.13; in assay [5], 0.779; in assay [6] it was 0.889. Further, the composite z-score was 1.15 in assay [8] and -1.37 in assay [9]. For the same compound, the results for the z-score in assay [7] and in assay [10] were 0.215 and -0.0167 (inactive), respectively.
Turning to `CCN1C(=O)[C@H]2[C@H]3[C@H](O)[C@H](O)CC(=NNC(=O)OCc4ccccc4)[C@H]3CC[C@H]2C1=O`, the composite z-score was 0.0371 in assay [1]; -0.601 in assay [2]; -0.117 in assay [3]; 0.0307 in assay [4]; -0.238 in assay [5]; 0.215 in [6]. The composite z-score in assay [8] was 0.235; in assay [9], 0.136. Moreover, the z-score is -0.538 in assay [7] and 0.69 (inactive) in [10].
Consider `CCOC(=O)[C@H](CC(C)C)NC(=O)CCC1CC(OC(=O)NCCc2ccc(F)cc2)CC2(CCCC(COC(=O)NCc3cccc(C(F)(F)F)c3)O2)O1` (stereo not given in full), for which the composite z-score in [1] worked out at 0.167; in [2] it was 1.15; in [3] it was 0.155; in [4], 0.619; in assay [5], 0.579; in assay [6], 0.987. Also, the composite z-score is 0.549 in [8] and 0.296 in assay [9]. Besides, the figures for the z-score in assay [7] and in assay [10] were -0.208 and 0.507 (inactive), respectively.
Regarding `CCN1C(=O)[C@H]2[C@H]3[C@H](O)[C@H](O)CC(=NO[C@@H](C)c4cc(-c5c(C)cc(C)cc5C)no4)[C@@H]3CC[C@H]2C1=O`, the composite z-score was -0.185 in [1]; 0.918 in assay [2]; 0.23 in assay [3]; 0.813 in assay [4]; 0.809 in assay [5]; 1.08 in assay [6]. Further, the composite z-score stood at 0.922 in assay [8] and 1.01 in assay [9]. The z-score in [7] was 0.474; in assay [10], 1.06 (inactive).
On to `CCOC(=O)CCN1C(=O)[C@H]2[C@H]3[C@H](O)[C@H](O)CC(=NOCC=C(C)CCC=C(C)C)[C@H]3CC[C@H]2C1=O`, for which the composite z-score was -1.12 in assay [1]; -0.251 in assay [2]; -0.0341 in assay [3]; -0.161 in [4]; -0.975 in assay [5]; 0.404 in [6]. Further, the results for the composite z-score in [8] and in assay [9] were -0.893 and -0.503, respectively. Also, the z-score in assay [7] was 0.64; in assay [10], 0.0499 (inactive).
`CCOC(=O)CCN1C(=O)[C@H]2[C@@H]3C(=CC[C@H]2C1=O)C(=O)[C@H]1O[C@H]1[C@H]3O`: the composite z-score in [1] was -0.705; in assay [2], -0.307; in assay [3], -0.336; in assay [4], -0.476; in assay [5], -1.02; in assay [6], -0.858. Also, the results for the composite z-score in assay [8] and in [9] were -0.762 and 0.243, respectively. Further, the z-score in [7] was 0.736; in assay [10], -1.04 (inactive).
With `COC(=O)[C@H](C)NC(=O)CCC1CC(OC(=O)NCCc2ccc(F)cc2)CC2(CCCC(COC(=O)NCC3CCCCC3)O2)O1` (stereo not given in full), the composite z-score stood at 0.608 in [1]; 1.19 in [2]; 0.178 in assay [3]; 0.86 in assay [4]; 0.639 in [5]; 0.572 in assay [6]. In addition, the composite z-score in assay [8] was 0.744; in assay [9], 0.804. The values for the z-score in assay [7] and in assay [10] were -1.03 and 0.765 (inactive), respectively.
Take `CC(CCN1CCCc2nc(C)c(C)cc21)=NO[C@H](C)c1cn([C@@H]2COC[C@H]2O)nn1`: the composite z-score in [1] is 0.652; in assay [2], 0.793; in [3], 1.19; in assay [4], 0.704; in [5], 0.622; in [6], 0.743. Moreover, the composite z-score in assay [8] amounted to 0.764; in assay [9], 0.205. The z-score in assay [7] is -0.0769; in assay [10], 0.711 (inactive).
Consider `COC(=O)[C@H](C)NC(=O)CCC1CC(OC(=O)NCc2cccc3ccccc23)CC2(CCCC(COC(=O)NCCc3ccccc3OC)O2)O1` (stereo not given in full), for which the composite z-score in assay [1] came to 1.13; in assay [2], 1.18; in assay [3], 0.656; in assay [4] it was 0.661; in [5], 0.941; in assay [6], 0.544. Besides, the results for the composite z-score in assay [8] and in assay [9] were 0.89 and 0.316, respectively. Besides, the results for the z-score in [7] and in assay [10] were -0.358 and 0.603 (inactive), respectively.
`CO[C@H]1COC(=O)CCC[C@H](C)[C@H](OC)COC(=O)CC=C[C@@H]1C`: the composite z-score is 1.03 in [1]; -0.676 in assay [2]; -0.0022 in assay [3]; -1.52 in [4]; 1.1 in assay [5]; 1.13 in [6]. Also, the composite z-score in assay [8] was 0.987; in assay [9] it was -0.0108. Also, the z-score in assay [7] was -0.904; in [10], -0.981 (inactive).
For the compound `CO[C@@H]1C=CCC(=O)N[C@@H](C)C(=O)OC[C@@H](OC)[C@H](C)C=CCC(=O)OC[C@H]1C`, the composite z-score was 0.207 in [1]; -0.724 in assay [2]; -0.397 in assay [3]; -0.556 in [4]; 1.39 in assay [5]; 0.615 in assay [6]. For the same compound, the composite z-score in assay [8] was 1.59; in assay [9], -0.87. Also, the z-score in assay [7] is 1.04; in [10], -0.461 (inactive).
Turning to `COC(=O)[C@H](C)NC(=O)CC=C[C@@H](C)[C@@H]1C=C[C@H](O)[C@@H](CO)O1`, the composite z-score in [1] is 0.0816; in assay [2], 0.228; in [3], -0.118; in [4], -0.0588; in [5], 1.14; in assay [6], 1. In addition, the composite z-score was 1.39 in assay [8] and -0.28 in assay [9]. For the same compound, the z-score in assay [7] is -0.142; in assay [10], 0.374 (inactive).
For `Cc1ccc(S(=O)(=O)N[C@@H]2COC(=O)CC=C[C@@H](C)[C@H](NS(=O)(=O)c3ccc(C)cc3)COC(=O)[C@H](C)NC(=O)CC=C[C@H]2C)cc1`, the composite z-score was -0.563 in assay [1]; -0.676 in [2]; -0.1 in assay [3]; -0.111 in [4]; 0.72 in assay [5]; 0.499 in assay [6]. Also, the composite z-score in [8] is 0.61; in assay [9], 0.0658. Further, the z-score in assay [7] is 0.73; in assay [10] it was -0.743 (inactive).

Values taken from PubChem BioAssay.
